These results are taken from PubChem BioAssay (NCI).

SMILES strings stand for the structures. This is part of a sample that, as a whole, favours compounds with a hit. Of some 83,000 tested, about 20% had one in any assay.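 Cell lines were cultured in 96-well plates, exposed to a single compound concentration, and assessed for percent growth 48 hours later.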 Activity calls are given as the source filed them. How the source made its calls: active means growth percent below 10; inactive means the rest.

In the first assay the test system is OVCAR-4 ovarian. In words: NCI-60 one-dose screen, 48 h (100 = growth as untreated, 0 = no growth, -100 = all killed). Particulars: 10 µM unless noted.
As to `CN(C)c1ccc(/C=C(\C#N)c2nc3ccccc3s2)cc1`, the growth was 90.9% (inactive). On to `COc1ccc(Cl)cc1Nc1nc(C(F)(F)F)ccc1C(=O)N/N=C/c1cccnc1`, for which the growth is 29.7% (inactive).

In the case of `CC(=O)C1=C(O)C=C2Oc3c(C(=O)/C=C/c4ccccc4)c(O)c(C)c(O)c3[C@]2(C)C1=O`, the growth was 55.4% (inactive). As for `Cn1c(=O)c2c(ncn2CC[N+](C)(C)C)n(C)c1=O`, the growth is 105% (inactive). `OC(c1cc(-c2ccccc2)nc2ccc(Cl)cc12)C1CCCCN1` (stereo not drawn): the growth is 79% (inactive).

The test system of a further assay is SK-OV-3 ovarian. The description is as above. Particulars: 10 µM unless noted.
As for `CC[n+]1ccc2c(c1)C(=O)c1nccc3c1c-2nc1ccccc13`, the growth is -9.56% (active).

Turning to `COc1ccc(-c2csc(NC(=O)CN3CCN(c4cc5c(cc4F)c(=O)c(C(=O)O)cn5C4CC4)CC3)n2)cc1`, the growth was -4.37% (active). Same read-out and setting: the figure for `O=C1c2cc3c(cc2-c2c1c1cc(F)c(F)cc1c(=O)n2C[C@H](O)CO)OCO3` is -4.97% (active). For `Cn1c2ccccc2c2c3c(c4c5ccccc5n(CCCCCC#N)c4c21)C(=O)N(O)C3=O`, the growth was 37.1% (inactive). For the molecule `CCOC(=O)c1c2c(n3ccc(NC(=O)CCN4CCOCC4)cc13)C(=O)c1ncccc1C2=O`, the growth is 36.6% (inactive). `Oc1ccccc1N=Cc1c(O)ccc2ccccc12`: the growth was 84.6% (inactive). In the case of `O=c1ccc2cc3ccccc3cc2[nH]1`, the growth was 102% (inactive). As to `O=C(Nc1ccc(Oc2ccc(F)cc2)c(Cl)c1)c1cccnc1`, the growth was 110% (inactive). As to `CCCCCCCCCc1cc(CN2CCCCC2)c(O)c(CN2CCCCC2)c1`, the growth was 78.3% (inactive).

As for `CC/C(Cc1ccccc1)=C(\c1ccc(OCCN2CCCC2)cc1)c1ccc(OC(C)=O)cc1`, the growth was 107% (inactive). As to `C=C1CC[C@@H]2[C@](C)(COC(C)=O)[C@H](OC(C)=O)CC[C@@]2(C)[C@@H]1CC(Nc1ccc(S(=O)(=O)Nc2nc(C)cc(C)n2)cc1)C1=CCOC1=O` (stereo partly drawn), the growth was 112% (inactive). In the case of `COc1ccc2c(c1)C(=O)/C(=C/c1cccc(OCC(=O)Nc3nc4c(s3)CCCC4)c1)O2`, the growth is 119% (inactive). In the case of `O=C([C@@H](COCc1ccccc1)N1C(=O)[C@@H](N2C(=O)OC[C@@H]2c2ccccc2)[C@H]1/C=C/c1ccccc1)N1CCC(CCN2CCCCC2)CC1`, the growth is 86.6% (inactive).

With `O=c1[nH]c(-c2ccccn2)nc2sc3c(c12)CCCCC3`, the growth is 53% (inactive). As to `NC1=CC(=O)C(=O)c2ccccc21`, the growth is 92.6% (inactive). With `CN1CCOCCOCCOc2ccccc2NC(=O)c2nc(cnc2N)-c2ccc(cc2)S1(=O)=O`, the growth was 41% (inactive). Still for that read-out and setting: next, `COc1ccc(S(=O)(=O)NCCCNc2nccc(-c3c(-c4cccc(N)c4)nc4sccn34)n2)cc1`: 112% (inactive). Consider `COc1ccccc1N1CCN(CCn2c(=O)c3c(c4ccccc4n3C)n(C)c2=O)CC1`, for which the growth was 93.6% (inactive). On to `COc1cnc2c(c1)C(=O)c1c-2n(CCCBr)c(=O)c2cc([N+](=O)[O-])ccc12`, for which the growth is 8.4% (active). With `O=C(C[C@@H](C(=O)NCc1cccc(C(F)(F)F)c1)N1C(=O)[C@@H](N2C(=O)OC[C@@H]2c2ccccc2)[C@H]1/C=C/c1ccccc1)NC1CCN(Cc2ccccc2)CC1`, the growth was 81.1% (inactive). On to `CCCCCCNC(=O)Oc1ccc(/C(=C(\C)c2ccccc2)c2ccc(OCCN(CC)CC)cc2)cc1`, for which the growth was 74.3% (inactive). Regarding `CC#CC#Cc1cccc(=O)o1`, the growth is 104% (inactive). The same measure, in the same setting: next, `CCCCCCCCCCCCNC(=O)[C@H]1CSC(c2ccc(OC)c(F)c2)N1` (stereo partly drawn): -98.1% (active); `O=C(CN1CCN(c2cc3c(cc2F)c(=O)c(C(=O)N/N=C/c2ccccc2)cn3C2CC2)CC1)N/N=C\c1ccccc1`: 124% (inactive).

With `CNc1nc(C)c(-c2nc(Nc3cccc(S(N)(=O)=O)c3)ncc2F)s1`, the growth was 8.56% (active).

For the molecule `CC1=CC(=O)CC(C)(C)[C@@]1(O)/C=C/[C@@H](C)O`, the growth was 113% (inactive). Consider `CC(=O)Nc1ccc2c(c1)c(NC(C)=O)nn2C(=O)Nc1ccc(Cc2ccccc2)cc1`, for which the growth was 67.3% (inactive). On the same count and under the same terms, next, `Cn1c2ccccc2c2c3c(c4c5ccccc5[nH]c4c21)C(=O)N(N)C3=O`: 74% (inactive); `COc1cc(OC)c(/C=C/C(=O)c2c(OC)cc(OC)cc2OC)c(OC)c1`: 24.7% (inactive). As for `CCCCCCCCCCCCCCCCCCNC(=O)[C@H]1CSC(c2ccc(OC)c(F)c2)N1` (stereo partly drawn), the growth was 88.1% (inactive). As for `O=C1c2cc3c(cc2-c2c1c1cc(Cl)c(Cl)cc1c(=O)n2C[C@H](O)CO)OCO3`, the growth is -54% (active). On to `COc1cc2nc3cc([N+](=O)[O-])ccc3c(NCCCNCC(C)(C)O)c2cc1OC`, for which the growth is -46% (active). For `CC(C)C1=C[C@@]23CC[C@@H]4[C@](C)(CCC[C@@]4(C)C(=O)OCC#CCN4CCCC4)[C@H]2C[C@@H]1[C@H]1C(=O)OC(=O)[C@H]13`, the growth is 90.5% (inactive).

Take `CN(C)c1ccc(/C=C(\C#N)c2nc3ccccc3s2)cc1`: the growth is 111% (inactive).

Consider `COc1ccc(Cl)cc1Nc1nc(C(F)(F)F)ccc1C(=O)N/N=C/c1cccnc1`, for which the growth was 53.9% (inactive). Same read-out and setting: the figure for `CC(=O)C1=C(O)C=C2Oc3c(C(=O)/C=C/c4ccccc4)c(O)c(C)c(O)c3[C@]2(C)C1=O` is 40.9% (inactive). As for `Cn1c(=O)c2c(ncn2CC[N+](C)(C)C)n(C)c1=O`, the growth was 99.4% (inactive). For `OC(c1cc(-c2ccccc2)nc2ccc(Cl)cc12)C1CCCCN1` (stereo not drawn), the growth is 89.1% (inactive).
